Assay results as given in PubChem BioAssay (Tox21).
Records with an inconclusive call do not appear. Active and inactive are the calls of the source. Unless noted, the call rests on the fitted dose curve.

How the values were obtained:
[1] = Nuclear factor erythroid 2-related factor 2/antioxidant responsive element (Nrf2/ARE) small molecule agonists: qHTS cell viability counter screen in human keratinocytes (AID 1919968; active means well fitted curve in the direction sought with a large enough effect in the repeat runs; an effect the other way counts as inactive or inconclusive; further: nearly all actives have a fitted effect of over 55% in size)
In short: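 Cells of the KeratinoSens line were plated at 1,500 per well and left for 5 h before compound transfer from DMSO stocks. After a 23 h incubation (37 C, 5% CO2), CellTiter-Fluor was added. Signal was taken as fluorescence intensity 1 h later.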

[2] = Nuclear factor erythroid 2-related factor 2/antioxidant responsive element (Nrf2/ARE) small molecule agonists: luciferase reporter gene qHTS assay in human keratinocytes (AID 1919969); further: nearly all actives have a fitted effect of over 35% in size
[3] = target: Gonadotropin-releasing hormone receptor (Homo sapiens) (UniProt P30968); assay: Human gonadotropin-releasing hormone receptor (GnRHR) small molecule agonists, calcium flux assay in GnRHR-HEK293 cells (AID 1920063); further: nearly all actives have a fitted effect of over 35% in size
In short: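 Compounds dissolved in DMSO are pin-transferred onto dye-loaded GnRHR-HEK293 cells, which were seeded 18 h before at 37 C/5% CO2. Calcium signal is read as fluorescence intensity at 1 s intervals for 3 min.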

[4] = target: KiSS-1 receptor (Homo sapiens) (UniProt Q969F8); assay: Human kisspeptin (KISS1R) small molecule agonists, calcium flux assay in KISS1R-HEK293 cells (AID 1920064; active means well fitted curve in the direction sought with a large enough effect in the repeat runs; an effect the other way counts as inactive or inconclusive)
In short: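 Cell line: HEK293, stable human KISS1R. Dye loading 1 h at 37 C after 18 h culture. Read: kinetic fluorescence, 480/540 nm, 3 min at 1 s intervals.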

[5] = p53 small molecule agonists, cell-based qHTS assay with human liver microsomes (AID 1963577)
In short: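 Compounds act here after metabolic activation: human liver microsomes and NADPH, both at 0.5 mg/mL final, were co-added to p53RE-bla cells. Incubation ran 16 h at 37 C, followed by LiveBLAzer detection.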

[6] = p53 small molecule agonists, cell-based qHTS assay with rat liver microsomes (AID 1963578)
In short: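 Read-out is beta-lactamase reporter fluorescence (LiveBLAzer, 2 h, room temperature, dark) in p53RE-bla cells treated 16 h at 37 C with compound, rat liver microsomes and NADPH, both 0.5 mg/mL final.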

[7] = p53 small molecule agonists, cell-based qHTS assay with human liver microsomes: qHTS cell viability counter screen (AID 1963579); further: nearly all actives have a fitted effect of over 45% in size
In short: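 Cells carrying the p53 response-element beta-lactamase reporter are treated for 16 h at 37 C with test compounds in the presence of human liver microsomes and NADPH (both 0.5 mg/mL final); ATP-based CellTiter-Glo luminescence then reports viability.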

[8] = p53 small molecule agonists, cell-based qHTS assay with rat liver microsomes: qHTS cell viability counter screen (AID 1963580); further: nearly all actives have a fitted effect of over 45% in size
In short: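 Counter screen for cytotoxicity under metabolic activation: rat liver microsomes and NADPH, 0.5 mg/mL final each, added with compounds to p53RE-bla HCT-116 cells; 16 h at 37 C, then ATP luminescence read.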

[9] = p53 small molecule agonists, cell-based qHTS assay: qHTS cell viability counter screen (AID 1963581); further: nearly all actives have a fitted effect of over 45% in size
In short: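 ATP content measured by luminescence in HCT-116 p53RE-bla cells treated 16 h at 37 C, same wells as the reporter screen.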

[10] = p53 small molecule agonists, cell-based qHTS assay (AID 1963582; active means well fitted activation curve with a large enough effect in the signal ratio in the repeat runs, not every such curve was filed as active; the % refers to the signal ratio)
In short: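 16 h compound exposure (37 C) of p53 response element–bla cells, preceded by 5 h recovery at 37 C/5% CO2; read-out via LiveBLAzer B/G FRET substrate, 2 h RT, fluorescence intensity.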

[11] = cAMP Responsive Elements (CRE) small molecule agonists, cell-based qHTS assay (AID 1963590)
In short: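 HEK 293T cells stably bearing CRE-bla were plated at 2,000 cells per well and rested 18 h. Compounds, positive controls or DMSO were added for 3 h at 37 C. LiveBLAzer B/G substrate was then loaded for 2 h at room temperature.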

[12] = cAMP Responsive Elements (CRE) small molecule antagonists, cell-based qHTS assay (AID 1963591; active means well fitted inhibition curve with a large enough effect in the signal ratio in the repeat runs, not every such curve was filed as active; the % refers to the signal ratio)
In short: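 First, CRE-bla HEK293T cells settled 18 h at 37 C. Next, compound and 0.25 uM final NKH477 were applied for 3 h. Last, LiveBLAzer B/G substrate was loaded for 2 h at room temperature.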

[13] = target: Beta-2 adrenergic receptor (Homo sapiens) (UniProt P07550); assay: Adrenergic beta2 receptor (ADRB2) small molecule antagonists, cell-based qHTS assay (AID 1963592); further: series mostly up to about 92 µM; nearly all actives have a fitted effect of over 50% in size
In short: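 Assay format: CHO-ADRB2 cells, 18-20hr seeding at 37C/5% CO2, then compound plus 1nM isoproterenol agonist mix for 0.5hr RT. Homogeneous time-resolved fluorescence cAMP detection after 1hr, expressed as 665/615 nm ratio.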

[14] = target: D(2) dopamine receptor (Homo sapiens) (UniProt P14416); assay: Dopamine D2 receptor (DRD2) small molecule agonists, cell-based qHTS assay (AID 1963594); further: nearly all actives have a fitted effect of over 35% in size
In short: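 HEK293 cells stably expressing DRD2 were cultured 24 h at 37 C, then given Ro20-1724 (0.1 mM final) and compounds for 10 min at room temperature. NKH477 (200nM) was then added for 30 min. cAMP was read by HTRF.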

[15] = target: D(2) dopamine receptor (Homo sapiens) (UniProt P14416); assay: Dopamine D2 receptor (DRD2) small molecule antagonists, cell-based qHTS assay (AID 1963595; active means well fitted inhibition curve with a large enough effect in the signal ratio in the repeat runs, with a control signal flat; the % refers to the signal ratio)
In short: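 Antagonism was scored as restored cAMP in HEK293-DRD2 cells. These cells were stimulated with 200 nM NKH477 and 12 nM quinpirole for 30 min at room temperature, in the presence of 0.1 mM Ro20-1724.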

[16] = target: 5-hydroxytryptamine receptor 2A (Homo sapiens) (UniProt P28223); assay: 5-hydroxytryptamine receptor 2A (HTR2A) small molecule antagonists, cell-based qHTS assay (AID 1963586); further: nearly all actives have a fitted effect of over 45% in size
In short: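 CHO cells stably expressing human HTR2A were plated for 18 h at 37 C, then loaded with calcium dye for 1 h. Compounds were preincubated 5 min at room temperature before DOI (4 nM solution) was added. Kinetic fluorescence was read for 3 min.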

[17] = target: 5-hydroxytryptamine receptor 2A (Homo sapiens) (UniProt P28223); assay: 5-hydroxytryptamine receptor 2A (HTR2A) small molecule agonists, cell-based qHTS assay (AID 1963587); further: nearly all actives have a fitted effect of over 30% in size
In short: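 HTR2A-CHO cells, plated 18 h at 37 C/5% CO2, dye-loaded 1 h at 37 C; compounds in DMSO added by pin tool (agonist mode). Intracellular calcium flux read as kinetic fluorescence on FDSS over 2 min at 1 s intervals.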

[18] = target: Muscarinic acetylcholine receptor M1 (Homo sapiens) (UniProt P11229); assay: Cholinergic receptor muscarinic 1 (CHRM1) small molecule antagonists, cell-based qHTS assay (AID 1963588); further: nearly all actives have a fitted effect of over 40% in size
In short: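 Compounds were tested at 15 concentrations in three independent runs. Dye-loaded CHRM1-CHO cells were exposed 5 min at room temperature before stimulation by acetylcholine added at 50nM. Intracellular calcium was read kinetically on FDSS for 3 min.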

[19] = target: Muscarinic acetylcholine receptor M1 (Homo sapiens) (UniProt P11229); assay: Cholinergic receptor muscarinic 1 (CHRM1) small molecule agonists, cell-based qHTS assay (AID 1963589); further: nearly all actives have a fitted effect of over 35% in size
In short: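 Homogeneous fluorescence calcium flux, agonist mode. Human M1-expressing CHO cells; compound dosed at 15 concentrations, three independent runs; signal sampled every 1 sec.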

[20] = target: Beta-2 adrenergic receptor (Homo sapiens) (UniProt P07550); assay: Adrenergic beta2 receptor (ADRB2) small molecule agonists, cell-based qHTS assay (AID 1963593);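 further: CHO cells stably overexpressing human ADRB2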
In short: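 CHO cells stably over-expressing ADRB2 were plated overnight at 37C, then dosed with compounds plus a stimulation mix containing 100uM IBMX and 25uM Ro-20-1724 for 0.5hr at room temperature. cAMP was measured by HTRF competition, 1hr.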

Measured: Potency

Beta-2 adrenergic receptor (Homo sapiens), sequence (P07550 whole entry, looked up): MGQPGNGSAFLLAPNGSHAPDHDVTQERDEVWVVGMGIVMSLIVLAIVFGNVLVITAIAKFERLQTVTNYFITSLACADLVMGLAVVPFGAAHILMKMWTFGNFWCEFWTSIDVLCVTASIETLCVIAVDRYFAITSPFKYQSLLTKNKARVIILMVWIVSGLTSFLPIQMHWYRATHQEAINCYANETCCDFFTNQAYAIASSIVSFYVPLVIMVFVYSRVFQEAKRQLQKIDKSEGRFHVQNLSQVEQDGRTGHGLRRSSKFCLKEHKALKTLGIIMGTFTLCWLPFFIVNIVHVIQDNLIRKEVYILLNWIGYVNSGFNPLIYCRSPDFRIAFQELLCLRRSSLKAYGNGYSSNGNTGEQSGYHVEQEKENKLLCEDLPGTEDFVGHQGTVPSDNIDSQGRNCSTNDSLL
D(2) dopamine receptor (Homo sapiens), sequence (P14416 whole entry, looked up): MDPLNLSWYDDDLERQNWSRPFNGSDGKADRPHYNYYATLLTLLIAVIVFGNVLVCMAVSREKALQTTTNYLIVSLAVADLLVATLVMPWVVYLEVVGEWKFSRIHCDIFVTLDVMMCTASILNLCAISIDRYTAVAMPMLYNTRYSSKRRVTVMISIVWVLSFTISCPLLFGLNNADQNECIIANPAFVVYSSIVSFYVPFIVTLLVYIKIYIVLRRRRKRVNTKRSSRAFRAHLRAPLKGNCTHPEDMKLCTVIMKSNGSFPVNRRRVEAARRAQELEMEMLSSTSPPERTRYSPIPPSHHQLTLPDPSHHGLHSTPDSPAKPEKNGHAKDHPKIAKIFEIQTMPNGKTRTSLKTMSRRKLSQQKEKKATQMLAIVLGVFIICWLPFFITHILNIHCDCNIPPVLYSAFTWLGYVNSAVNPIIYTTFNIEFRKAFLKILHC
Muscarinic acetylcholine receptor M1 (Homo sapiens), sequence (P11229 whole entry, looked up): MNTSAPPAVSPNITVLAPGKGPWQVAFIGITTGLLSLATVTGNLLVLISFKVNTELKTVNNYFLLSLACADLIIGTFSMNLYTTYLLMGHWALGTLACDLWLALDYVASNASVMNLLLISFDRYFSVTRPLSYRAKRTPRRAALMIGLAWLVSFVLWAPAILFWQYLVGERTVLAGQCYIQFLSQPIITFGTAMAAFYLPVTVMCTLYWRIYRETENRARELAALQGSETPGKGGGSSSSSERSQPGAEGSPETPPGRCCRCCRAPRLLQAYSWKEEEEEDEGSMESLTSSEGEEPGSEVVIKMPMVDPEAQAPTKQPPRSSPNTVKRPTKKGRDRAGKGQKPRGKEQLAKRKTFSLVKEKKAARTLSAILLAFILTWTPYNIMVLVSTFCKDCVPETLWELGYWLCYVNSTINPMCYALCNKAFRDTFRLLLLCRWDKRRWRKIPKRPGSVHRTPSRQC
Gonadotropin-releasing hormone receptor (Homo sapiens), sequence (P30968 whole entry, looked up): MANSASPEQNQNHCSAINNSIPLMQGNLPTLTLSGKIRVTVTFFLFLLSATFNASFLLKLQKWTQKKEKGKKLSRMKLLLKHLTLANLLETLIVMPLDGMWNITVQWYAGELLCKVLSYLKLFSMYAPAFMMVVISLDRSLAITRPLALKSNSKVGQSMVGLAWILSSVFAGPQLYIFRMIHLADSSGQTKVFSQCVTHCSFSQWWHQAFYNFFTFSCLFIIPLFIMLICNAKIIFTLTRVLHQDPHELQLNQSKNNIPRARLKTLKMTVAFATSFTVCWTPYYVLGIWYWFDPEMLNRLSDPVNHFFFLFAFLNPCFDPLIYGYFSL
KiSS-1 receptor (Homo sapiens), sequence (Q969F8 whole entry, looked up): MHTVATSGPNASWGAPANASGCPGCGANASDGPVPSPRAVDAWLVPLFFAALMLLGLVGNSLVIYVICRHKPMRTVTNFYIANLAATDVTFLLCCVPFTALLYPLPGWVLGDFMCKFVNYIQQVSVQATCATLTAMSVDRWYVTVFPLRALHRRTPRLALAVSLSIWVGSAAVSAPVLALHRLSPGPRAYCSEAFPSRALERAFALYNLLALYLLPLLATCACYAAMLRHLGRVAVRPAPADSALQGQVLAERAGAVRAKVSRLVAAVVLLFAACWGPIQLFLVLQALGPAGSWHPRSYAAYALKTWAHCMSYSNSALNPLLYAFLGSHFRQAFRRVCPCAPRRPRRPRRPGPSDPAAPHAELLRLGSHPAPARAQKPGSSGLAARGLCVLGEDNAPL
5-hydroxytryptamine receptor 2A (Homo sapiens), sequence (P28223 whole entry, looked up): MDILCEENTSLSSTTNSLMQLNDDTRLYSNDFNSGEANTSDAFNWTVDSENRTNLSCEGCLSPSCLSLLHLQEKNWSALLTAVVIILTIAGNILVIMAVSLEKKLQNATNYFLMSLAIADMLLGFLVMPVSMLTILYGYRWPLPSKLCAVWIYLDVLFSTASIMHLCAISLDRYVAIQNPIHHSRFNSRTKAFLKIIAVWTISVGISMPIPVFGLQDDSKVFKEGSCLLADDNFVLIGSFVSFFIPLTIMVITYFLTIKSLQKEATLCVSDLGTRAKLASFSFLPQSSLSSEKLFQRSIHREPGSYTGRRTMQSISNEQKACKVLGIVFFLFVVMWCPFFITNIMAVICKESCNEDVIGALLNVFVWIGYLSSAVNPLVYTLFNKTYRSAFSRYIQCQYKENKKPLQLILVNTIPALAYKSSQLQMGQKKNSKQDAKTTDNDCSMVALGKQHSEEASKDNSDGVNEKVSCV

OC[C@@H](O)[C@@H](O)[C@H](O)[C@@H](O)CO
not listed: [16] | [17] | [18] | [19] | [20]
inactive: all other assays above

CC(=O)c1ccccn1
not listed: [20]
inactive: all other assays above

CC1CCC2CC1C2(C)C (stereo unspecified)
not listed: [15] | [16] | [20]
inactive: all other assays above

CC(O)(P(=O)(O)O)P(=O)(O)O
inactive: [1] | [2] | [3] | [4] | [8] | [9] | [11] | [12] | [13] | [14] | [15]

CCC1(c2ccccc2)C(=O)NCNC1=O
not listed: [16] | [17] | [18] | [19] | [20]
inactive: all other assays above

COc1ccccc1O
inactive: all assays above

CCCCCCCCCCCCS
not listed: [9]
inactive: all other assays above

Cc1ccnc2c1NC(=O)c1cccnc1N2C1CC1
not listed: [5] | [16] | [17] | [18] | [19]
inactive: all other assays above
